Bioassay records from PubChem BioAssay.
The list is not random: actives were taken first. Their share in the collection is about 0.43%.
N370S GC mod: qHTS Assay for Inhibitors and Activators of N370S glucocerebrosidase as a Potential Chaperone Treatment of Gaucher Disease; Potency, µM (doses to about 59.4 µM), usual class: inhibitors; N370S GC spleen homogenate, 4MU-glucoside fluorescence; actives 0.092% (n = 330,000); Lysosomal acid glucosylceramidase (Homo sapiens), P04062; AID 2101, 2009
GAA spleen mod: qHTS Assay for Inhibitors and Activators of Human alpha-Glucosidase From Spleen Homogenate. Lysosomal alpha-glucosidase (Homo sapiens), P10253. actives 0.006% (n = 240,000). AID 2112, 2009. human spleen homogenate, 4-MU-alpha-glucoside fluorescence. Potency, µM (highest dose often 79.9 µM), most hits filed as inhibitors
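Human spleen homogenate (1 ug) with 4-methylumbelliferyl-alpha-D-glucopyranoside (1 mM final) in 50 mM citrate/phosphate pH 5.0, 0.01% Tween-20; 40 min at 37 C. Stopped at pH 10; 4-MU fluorescence Ex 365/Em 440 nm; AC50 by Hill fit.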
GAA glycogen mod: qHTS Assay for Inhibitors and Activators of Human alpha-Glucosidase Cleavage of Glycogen | actives 0.38% (n = 300,000) | recombinant GAA, glycogen substrate, Amplex Red glucose oxidase fluorescence | AID 2100, 2009 | Lysosomal alpha-glucosidase (Homo sapiens), P10253 | Potency, µM (titrated, usually from 76.4 µM), most hits filed as inhibitors;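 further: the screen sought inhibitors and activators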
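Recombinant enzyme (4 nM final) with compounds titrated up to 77 uM and bovine liver glycogen (30 ug) in citrate pH 5.0, 0.01% Tween-20, 37 C 40 min. Released glucose detected by Amplex Red/glucose oxidase (Ex 573/Em 610); AC50 from Hill fits.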
GAA inhib: qHTS Assay for Inhibitors of Human alpha-Glucosidase as a Potential Chaperone Treatment of Pompe Disease. actives 0.005% (n = 200,000). AID 1466, 2008. Lysosomal alpha-glucosidase (Homo sapiens), P10253. purified human GAA, 4-MU-alpha-glucoside fluorescence. Potency, µM (titrated, usually from 76.9 µM), usual class: inhibitors
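Fluorescence at Ex 365/Em 440 nm from 4-methylumbelliferone reported enzyme activity after 20 min at room temperature. Reactions used 4 nM enzyme and 400 uM substrate at pH 5.0; curves fitted with the Hill equation.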
aGal spleen mod: qHTS Assay for Inhibitors and Activators of Human alpha-Galactosidase From Spleen Homogenate; Alpha-galactosidase A (Homo sapiens), P06280; human spleen homogenate, 4MU-alpha-Gal fluorescence, 40 min; Potency, µM (series often up to 80 µM), usual class: inhibitors; actives 0.008% (n = 240,000)
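Human spleen homogenate (1 ug) was the enzyme source, with 4-methylumbelliferyl-alpha-D-galactopyranoside (1 mM final) in pH 5.0 citrate buffer with 0.01% Tween-20. Compounds were titrated; after 40 min at 37C, NaOH/glycine stop, 4-MU fluorescence read; AC50 from Hill fits.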
GLA inh pH 4.5: qHTS Assay for Inhibitors of Human alpha-Galactosidase at pH 4.5; Alpha-galactosidase A (Homo sapiens), P06280; purified enzyme, 4-MU-alpha-Gal fluorescence, pH 4.5; activity change, negative = inhibition, % at 105 µM; 230,000 tested, under 10 active
Target sequence (P06280 whole entry, looked up): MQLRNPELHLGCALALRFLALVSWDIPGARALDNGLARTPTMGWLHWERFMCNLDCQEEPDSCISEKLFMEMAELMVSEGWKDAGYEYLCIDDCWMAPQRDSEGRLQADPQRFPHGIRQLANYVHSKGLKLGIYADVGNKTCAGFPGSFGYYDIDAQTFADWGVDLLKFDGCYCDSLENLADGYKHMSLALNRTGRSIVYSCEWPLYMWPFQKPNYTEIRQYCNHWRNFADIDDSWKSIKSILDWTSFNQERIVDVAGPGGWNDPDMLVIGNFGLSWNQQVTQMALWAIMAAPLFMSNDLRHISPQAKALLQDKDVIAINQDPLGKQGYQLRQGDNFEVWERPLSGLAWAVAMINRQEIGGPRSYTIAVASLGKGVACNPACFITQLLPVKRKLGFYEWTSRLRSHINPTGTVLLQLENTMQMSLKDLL
A number is an active result; ! = a repeat was not active; [ ] = dose if it differs, or a comment. The call rests on the fitted dose curve; in most records, active means well fitted curve in the direction sought with a large enough effect; inconclusive means small, poorly fitted or top-dose-only effect, or another doubt; inactive means no such curve, though single readings can be large; an effect the other way counts as inactive or inconclusive.

Screening Cn1c(-c2ccc3c(c2)OCO3)cnc1NCc1cccc(Cl)c1 returned N370S GC mod inactive, GAA spleen mod inactive, GAA glycogen mod 18µM, GAA inhib inactive, aGal spleen mod inactive and GLA inh pH 4.5 inactive.
For S=C(NCc1ccncc1)Nc1ccccc1 the results were N370S GC mod inactive, GAA spleen mod inactive, GAA glycogen mod inactive, GAA inhib inactive, aGal spleen mod inactive and GLA inh pH 4.5 inactive.
For CC(C)CO/N=C1/C[C@@H](O)[C@@H](O)[C@@H]2[C@H]3C(=O)N(c4ccc(F)cc4F)C(=O)[C@@H]3CC[C@H]12 the results were N370S GC mod inactive[12.8 µM], GAA spleen mod inactive[17.4 µM] and aGal spleen mod inactive[17.5 µM].
For CCN(C(=O)c1coc(=O)c(Br)c1)c1ccc2c(c1)OCO2 the results were N370S GC mod inactive, GAA spleen mod inactive, GAA glycogen mod 17.6µM, GAA inhib inconclusive, aGal spleen mod inactive and GLA inh pH 4.5 inactive.
For CCC1CN(C(=O)Nc2cc(OC)cc(OC)c2)c2ccccc2S1 (centres undefined) the results were GAA glycogen mod inactive.
Screening Cc1cc(-c2ccc(N=Nc3ccc4c(S(=O)(=O)O)cc(S(=O)(=O)O)c(N)c4c3O)c(C)c2)ccc1N=Nc1ccc2c(S(=O)(=O)O)cc(S(=O)(=O)O)c(N)c2c1O returned N370S GC mod inactive, GAA spleen mod inactive, aGal spleen mod inactive and GLA inh pH 4.5 inactive.
For Oc1cc(O)c2c(c1)O[C@H](c1ccc(O)c(O)c1)[C@H](O)C2 the results were N370S GC mod inactive, GAA spleen mod inactive, GAA glycogen mod 10µM, aGal spleen mod inactive and GLA inh pH 4.5 inactive.
Cc1cccc(NNC(=O)C(=O)NNc2cccc(C)c2)c1 was read as N370S GC mod inactive, GAA spleen mod inactive, GAA glycogen mod inconclusive, aGal spleen mod inactive and GLA inh pH 4.5 inactive.
For CN(C)c1ccc(-c2cncnc2Nc2ccc(F)cc2)cc1 the results were N370S GC mod inactive, GAA spleen mod inactive and aGal spleen mod inactive.
For COC(=O)[C@H](COC(C)(C)C)NC(=O)O[C@@H]1Cc2cc(Br)ccc2O[C@H]1c1cccc(OC)c1 the results were N370S GC mod inactive, GAA spleen mod inactive, aGal spleen mod inactive and GLA inh pH 4.5 inactive.
`C#CCOCCOCCOCCNc1nc(N2CCN(C(=O)CCCCCCCCCCNC(=O)[C@H](CCCCN)n3cc(CCO)nn3)CC2)nc(N2CCN(C(=O)CCCCCCCCCCNC(=O)[C@H](CCCCN)n3cc(C[C@@H](C)CC)nn3)CC2)n1` gave N370S GC mod 14µM.
For Cc1c(NCc2cc(Cl)ccc2O)c(=O)n(-c2ccccc2)n1C the results were N370S GC mod inactive, GAA spleen mod inactive, GAA glycogen mod 13µM, GAA inhib inactive, aGal spleen mod inactive and GLA inh pH 4.5 inactive.
For CCCn1c(C(CO)Nc2nc(-c3cccc(Br)c3)cs2)nc2ccccc21 (centres undefined) the results were N370S GC mod 1.8µM and GAA glycogen mod inactive.
`NC(=O)[C@H]1CCCN1C(=O)[C@H](Cc1cnc[nH]1)NC(=O)[C@@H]1CCC(=O)N1` gave N370S GC mod inactive, GAA spleen mod inactive and aGal spleen mod inactive.
Screening COc1cc(OC)c(N(C)C(=O)c2sc3nc4n(c(=O)c3c2C)CCCC4)cc1Cl returned GAA glycogen mod inactive.
Screening COc1cc(NC(=O)CN(c2cc(C)cc(C)c2)S(=O)(=O)c2c(C)[nH]c(=O)[nH]c2=O)cc(OC)c1 returned N370S GC mod inconclusive and GAA glycogen mod inactive.
`O=C1CC(N2CCN(c3ccc(O)cc3)CC2)C(=O)N1c1ccc2c(c1)OCO2` (centres undefined) gave N370S GC mod inactive, GAA spleen mod inactive, GAA glycogen mod 16µM, GAA inhib inactive, aGal spleen mod inactive and GLA inh pH 4.5 inactive.
For CCCN1CCCc2cc(CN(CCCN3CCOCC3)C(=O)Nc3ccc(OCC)cc3)ccc21 the results were N370S GC mod inconclusive, GAA spleen mod inactive, GAA glycogen mod 3.52µM, GAA inhib inconclusive, aGal spleen mod inactive and GLA inh pH 4.5 inactive.
Cc1cc(SCC(=O)N/N=C/c2ccc(O)c(O)c2)c(C)cc1Br was read as N370S GC mod inactive, GAA spleen mod inactive, GAA glycogen mod 17.8µM, GAA inhib inactive, aGal spleen mod inactive and GLA inh pH 4.5 inactive.
Screening Cc1ccc(NC(=O)Cn2c(=O)c3ccccc3n3nncc23)cc1 returned GAA glycogen mod inactive.
Screening COc1cccc(/C=C2/C(=O)NN(c3ccc(C)c(C)c3)C2=O)c1 returned N370S GC mod inactive and GAA glycogen mod 32µM.
`O=C1OCC(CO)(CO)N=C1NNc1cc(Cl)ccc1Cl` gave N370S GC mod inactive, GAA spleen mod inactive, GAA glycogen mod 8.91µM, GAA inhib inactive, aGal spleen mod inactive and GLA inh pH 4.5 inactive.
CSc1ccc2c(c1)C(N1CCN(C)CC1)Cc1ccccc1S2 (centres undefined) was read as N370S GC mod 18µM!, GAA spleen mod inactive, GAA glycogen mod inactive, aGal spleen mod inactive and GLA inh pH 4.5 inactive.
For NC(CCC(=O)N[C@@H](CS)C(=O)NCC(=O)O)C(=O)O (some centres undefined) the results were N370S GC mod inactive, GAA spleen mod inactive, aGal spleen mod inactive and GLA inh pH 4.5 inactive.
For O=C(O)c1ccccc1-c1ccccc1C(=O)Nc1ccc(F)cc1 the results were N370S GC mod inactive and GAA glycogen mod inactive.
Screening Cc1[nH]c2ccccc2c1/C=N/NC(N)=S returned N370S GC mod inactive, GAA spleen mod inactive, GAA glycogen mod inconclusive, aGal spleen mod inactive and GLA inh pH 4.5 inactive.
